The text below walks through data of PubChem BioAssay AID1626 (SRMLSC, 2009).

Hit rate of the full screen: of about 220,000 compounds, about 2,000 (0.91%) were called active. About 2% were inconclusive and are not listed. Not all results are given here. Entries with a potency or affinity are not part of this list. Values without a mark were called inactive. Rule as the data show it: inconclusive = inhibition above about 80% without an active follow-up result; inactive = below that; test concentration not stated here.

This experiment in a line: M. tuberculosis H37Rv growth inhibitors, H37Rv strain (AID 1626).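 Also: bacteria incubated seven days before Alamar blue readout; 0% = bacteria only wells and 100% = bacteria with antibiotic wells.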 Particulars: active compounds read high, concentration not given here.
Usually inhibition stands for the relative decrease from the control value, in per cent. `CN(C)CCCN(Cc1ccccc1)C(=S)Nc1ccc(OC(F)F)cc1`: the inhibition was 4.19%.

On to `Cc1cc(C)n(-c2nc3ccccc3nc2Nc2ccc3c(c2)OCO3)n1`, for which the inhibition is 13.5%. In the case of `Cc1cccc(NC(=S)NCc2cccs2)c1C`, the inhibition was 9.19%.

As for `Cc1ccnc(NS(=O)(=O)c2ccc(Cl)nc2)c1`, the inhibition was -4.15%. Regarding `CCNC(=S)/N=C(/Nc1ccc(OC)cc1)Nc1nc(C)cc(C)n1`, the inhibition was -8.72%.

Regarding `CCSc1nnc(NC(=O)c2ccccc2)s1`, the inhibition is 0.13%. For `CCC(CC)c1nnc(NC(=O)c2ccco2)s1`, the inhibition is -8.07%. In the case of `CCSc1nnc(NC(=O)c2cccc3ccccc23)s1`, the inhibition was 3.82%. Next, `CCC(CC)c1nnc(NC(=O)c2cc(-c3ccccc3)nc3ccccc23)s1`: 65.7%; `CCc1nnc(NC(=O)c2c(OC)cccc2OC)s1`: -2.43%; `CCc1nnc(NC(=O)c2ccncc2)s1`: -7.55%. Next, `O=C(CSC1=NCCN1)NC12CC3CC(CC(C3)C1)C2`: -6.99%.

Take `CCN(CC)S(=O)(=O)c1cc([N+](=O)[O-])ccc1N=Nc1c(O)[nH]c2ccccc12`: the inhibition is 0.25%.

Take `COc1cccc(/C=N/NC(=S)Nc2cccnc2)c1`: the inhibition was 3.92%. Next, `Cc1nnc(SCC(=O)N2CCC(Cc3ccccc3)CC2)n(N)c1=O`: 7%; `COc1ccc(C2Nc3ccccc3C(=O)N2NC(=O)c2ccccc2)cc1OC` (stereo not drawn): 2.58%; `COc1cccc(NC(=O)CN(C)CC(=O)Nc2ccc(Cl)cc2[N+](=O)[O-])c1`: 7.39%. Next, `Cc1cc(NCCN2CCOCC2)n2nc(C)c(-c3ccc(Cl)cc3)c2n1`: 17.9%; `Cc1cccc(-c2cc3nc(C)cc(NCCCn4ccnc4)n3n2)c1`: 5.02%; `Cc1cc(NCCCn2ccnc2)n2nc(-c3ccc(F)cc3)cc2n1`: -4.87%. Next, `Cc1cccc(-c2cc3nc(C)cc(NCCCN(C)C)n3n2)c1`: -0.01%; `COCCNc1cc(C)nc2cc(-c3ccc(C)cc3)nn12`: -4.32%; `Cc1cc(NCCCn2ccnc2)n2nc(C)c(-c3ccccc3)c2n1`: -2.71%. Take `CCC(=O)Nc1ccccc1C(=O)OCc1ccc(C(=O)c2ccccc2)cc1`: the inhibition is 27.4%. Next, `Nn1c(SCC(=O)N2CCOCC2)nnc1C1CC1`: -3.01%. Next, `CCOC(=O)c1cc(N)cc([N+](=O)[O-])c1`: 5.48%; `Cc1cccc(C)c1NC(=S)N1CCCN(C)CC1`: -1.16%. Next, `CCC(CC)C(=O)N1CCCC(c2nc(-c3cccs3)no2)C1` (stereo not drawn): 10%; `CC1(OC(=O)CCc2ccccc2)C(=O)C=C2C=C3CCCN3C=C2C1=O` (stereo not drawn): 6.27%. As for `C/C(Cl)=C/Cn1c(SCC(C)C)nc2c1c(=O)[nH]c(=O)n2C`, the inhibition was 3.03%. `COc1cccc(NC(=O)N2CCOCC2)c1`: the inhibition is -7.85%. Next, `O=C(Oc1ccc(-c2cnc3ccccc3n2)cc1)c1ccco1`: 7.39%; `O=C(Nc1cccc(-c2cnc3ccccc3n2)c1)c1ccco1`: -2.67%; `O=C(Oc1ccc(-c2cnc3ccccc3n2)cc1)c1cccc([N+](=O)[O-])c1`: 24%. With `O=C(Oc1ccc(-c2cnc3ccccc3n2)cc1)c1cc([N+](=O)[O-])ccc1Cl`, the inhibition is 71.7%. Next, `COc1ccc(OC)c(-c2cc(C(=O)Nc3c(C)nn(Cc4ccccc4C)c3C)no2)c1`: 72.8%; `Cc1ccccc1NC(=O)CN1C(=S)NC(C)(C)CC1C` (stereo not drawn): 2.34%. Next, `CSc1nnnn1-c1ccc(Cl)cc1`: -2.8%.

As to `Cc1sc2ncnc(Sc3nnnn3-c3ccc(Cl)cc3)c2c1C`, the inhibition was -0.98%. As for `Cc1ccc(-n2cccc2C(=O)NS(=O)(=O)c2ccc(C)cc2)cc1`, the inhibition was -6.02%. Consider `CCc1ccc(OCC(=O)O/N=C(\N)c2ccccn2)cc1`, for which the inhibition is 8.77%. Turning to `O=C(CSc1nc(-c2ccccc2)c(-c2ccccc2)[nH]1)NCC1CCCO1` (stereo not drawn), the inhibition was -3.58%. Next, `N#CC1=C(S)N(c2ccccc2)C(c2ccc(-c3cc(Cl)ccc3Cl)o2)NC1=O` (stereo not drawn): 9.36%. As for `N#CC1=C(S)N(c2ccccc2)C(c2ccc(-c3cccc(Cl)c3)o2)NC1=O` (stereo not drawn), the inhibition is 4.44%. As to `C/C=C/c1ccc(OCCCCNCc2ccco2)c(OC)c1`, the inhibition is -4.41%. Consider `CCCN(CCC)C(=O)CC(c1ccccc1)c1ccc(C)cc1O` (stereo not drawn), for which the inhibition is 2.31%.

For the molecule `CCN(CC(=O)NCCC1=CCCCC1)S(=O)(=O)c1ccccc1`, the inhibition was -1.16%. Next, `COc1cccc(N2CCN(C(=O)c3ccc4nc(N5CCCCC5)sc4c3)CC2)c1`: 5.19%; `CCOC(=O)N1CCN(C(=O)c2ccc3nc(N4CCCCC4)sc3c2)CC1`: -6.19%. For the molecule `CSCCNC(=O)c1cccc(Cl)c1`, the inhibition was 3.62%. With `Cn1c(=O)c2c(nc(CN3CCOCC3)n2CC(=O)c2ccccc2)n(C)c1=O`, the inhibition was -10.9%. Regarding `CN1CCN(c2ncnc3c2c(-c2ccccc2)cn3-c2ccc(F)cc2)CC1`, the inhibition is 5.53%. Next, `Cc1scc(C(=O)N/N=C/c2ccc(OCC(C)C)cc2)c1C`: 6.9%. Next, `Cc1ccc(-c2cc(-c3ccc(C)cc3)[n+](C)o2)cc1`: -0.95%; `COc1ccc(/C=C/c2ccncc2)cc1`: -1.37%; `COc1cccc(NC(=O)Cn2c(CCC(=O)O)ccc2-c2cccs2)c1`: -0.82%. Turning to `Cc1ccccc1NC(=O)c1ccc(CSc2ncccn2)cc1`, the inhibition is 5.28%. Turning to `O=C(NCc1ccc(F)cc1)c1ccc(N2CCc3ccccc32)c([N+](=O)[O-])c1`, the inhibition is 13.9%. Next, `CCn1cc(CNC(=O)c2ccc(C)s2)cn1`: -1.4%. With `CS(=O)(=O)c1ccc(C(=O)NCc2ccc(F)cc2)cc1`, the inhibition is -6.92%. Next, `CCn1cc(CNC(=O)c2cccc([N+](=O)[O-])c2)cn1`: -9.32%.

For the molecule `CCOc1ccc(NC(=O)N2CCN(S(C)(=O)=O)CC2)cc1`, the inhibition is -3.68%. Next, `COc1ccc(-n2cnc3c(sc4nccc(N(C)C)c43)c2=O)cc1`: 10.5%.
